In the supplement of paper PMC3545927:
The list shows a part of the results. How many sequences the whole screen found active is unknown.

Target: furin, P09958
Assay: furin cleavage Z-score vs untreated control; higher = more cleavage, active = 3.5 or more, inactive = 1 or less, 8 variable residues between constant flanks
Procedure, shortened: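 Abundance of DNA freed from bead-bound 8-mer peptide–cDNA fusions by purified furin was measured as sequencing read counts after PCR adapter tagging. Cutting ran 7.5, 15 or 30 min in 0.01 ml of 50 mM HEPES pH 7.5 with CaCl2 and NaCl at 1:10 enzyme:substrate. The cleavage Z-score expresses these log counts against furin-free reactions after lowess adjustment and median absolute deviation scaling.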

Chain of furin, P09958 (P09958 whole entry): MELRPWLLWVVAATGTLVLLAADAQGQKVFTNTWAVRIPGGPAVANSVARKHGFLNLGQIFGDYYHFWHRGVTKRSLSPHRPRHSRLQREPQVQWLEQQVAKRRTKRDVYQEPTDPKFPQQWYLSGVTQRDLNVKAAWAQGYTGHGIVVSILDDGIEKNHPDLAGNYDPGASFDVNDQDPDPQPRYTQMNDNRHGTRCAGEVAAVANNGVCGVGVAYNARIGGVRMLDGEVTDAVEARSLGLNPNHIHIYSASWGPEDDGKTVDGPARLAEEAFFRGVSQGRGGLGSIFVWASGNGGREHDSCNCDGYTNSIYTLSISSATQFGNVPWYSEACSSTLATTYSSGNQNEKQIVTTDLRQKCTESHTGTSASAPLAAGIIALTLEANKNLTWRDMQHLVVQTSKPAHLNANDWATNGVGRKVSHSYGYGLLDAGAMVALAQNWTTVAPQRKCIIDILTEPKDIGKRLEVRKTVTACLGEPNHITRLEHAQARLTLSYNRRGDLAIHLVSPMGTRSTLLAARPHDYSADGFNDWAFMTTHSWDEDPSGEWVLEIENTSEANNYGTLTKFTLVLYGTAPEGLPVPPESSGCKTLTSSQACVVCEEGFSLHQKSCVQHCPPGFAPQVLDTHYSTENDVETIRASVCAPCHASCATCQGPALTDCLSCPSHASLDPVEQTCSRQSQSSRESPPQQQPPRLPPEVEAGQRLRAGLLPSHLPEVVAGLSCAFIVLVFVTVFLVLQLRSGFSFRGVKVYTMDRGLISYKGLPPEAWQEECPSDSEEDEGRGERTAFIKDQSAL

Sequence	furin cleavage Z-score (7.5 min)	furin cleavage Z-score (15 min)	furin cleavage Z-score (30 min)
CAKDVVCCSMAGNASASA [HC2114]	0.322 (inactive)	0.43 (inactive)	-1.58 (inactive)
CADSVDAKPDAGNASASA [CS1]	-0.899 (inactive)	-0.697 (inactive)	-0.815 (inactive)
CARQRRVRRRAGNASASA [FS-1160]	6.79 (active)	6.89 (active)	6.35 (active)
CAGPGRVRRRAGNASASA [FS-28]	8.24 (active)	9.49 (active)	7.22 (active)
CARQRRIYKTAGNASASA [FS-2590]	-1.61 (inactive)	-1.71 (inactive)	-0.22 (inactive)
CARQRRVPGNAGNASASA [FS-2768]	1.18	-0.0341 (inactive)	0.472 (inactive)
CAPSPRQARRAGNASASA [FS-1246]	0.263 (inactive)	2.43	2.92
CAPTTRVRRRAGNASASA [FS-702]	9.76 (active)	10.9 (active)	9.44 (active)
CARIKKWLEHAGNASASA [FS-1721]	-1.04 (inactive)	0.181 (inactive)	1.15
CAMEEESQHLAGNASASA [HC13]	1.19	0.958 (inactive)	0.124 (inactive)
CATTPCSGSFAGNASASA [HC1927]	-0.645 (inactive)	-1.19 (inactive)	0.309 (inactive)
CAVSCQRGYKAGNASASA [HC1165]	-0.75 (inactive)	0.637 (inactive)	1.1
